{"source": "the OligoGym collection"}
{"molecular_target": "TSC22D3", "test": "pooled miR-30 sensor sort-seq; sequence = guide strand", "settings": "shRNA"}
{"sequence": "TTGTTGTTCTCCCCGCTGCTGC", "sensor-assay potency score (higher = more potent)": -1.15}
{"sequence": "TGAGCTTGTCGGTATTGAGGTT", "sensor-assay potency score (higher = more potent)": -0.394}
{"sequence": "TTCAGGGCTCAGACAGGACTGG", "sensor-assay potency score (higher = more potent)": -0.708}
{"sequence": "ATTGAGGTTCTCAAAGACCAGC", "sensor-assay potency score (higher = more potent)": -1.14}
{"sequence": "AACTTCTCCAGCTGCTCTGGGC", "sensor-assay potency score (higher = more potent)": -1.22}
{"sequence": "TTGCCAGGGTCTTCAACAGGGT", "sensor-assay potency score (higher = more potent)": -0.965}
{"molecular_target": "TSEN34", "test": "pooled miR-30 sensor sort-seq; sequence = guide strand", "settings": "shRNA"}
{"sequence": "TCTAGTTTCTGCTTCTTAGCAG", "sensor-assay potency score (higher = more potent)": 0.419}
{"sequence": "AATCTTCTCCAGGAGCTCCTGA", "sensor-assay potency score (higher = more potent)": -1.01}
{"sequence": "TCTGTAGATACTGTAGCGCAGC", "sensor-assay potency score (higher = more potent)": -0.735}
